# Assay results: PubChem BioAssay (NCATS)
# Where “and” joins values, the source holds several entries; their conditions need not be identical. Equal values may be shown once. Unmarked numbers belong to inactive results. Inconclusive results are not listed. Calls of active or inactive are those of the source. Unless noted, calls follow the shape of the dose curve; as a rule, active = well fitted curve in either direction with a large enough effect (not every such curve was filed as active); inconclusive = small, poorly fitted or top-dose-only effect, or another doubt; inactive = flat fitted curve, though single readings scatter.
# How the values were obtained:
# [1] = AP1 Signaling Pathway (AID 357); also: % is scaled to controls: 0 for no effect and ±100 for the full control effect
# How it was run: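 AP-1-bla ME-180 cells with beta-lactamase reporter under AP-1 response element, stimulated with EC50 EGF; compounds titrated, 5 hours at 37 degrees Celsius. CCF4 read at 460/530 nm ratio; positive and negative modulators judged by AC50.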
# [2] = Stat Signaling Pathway (AID 446);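 also: ME-180 cervical cancer cells given 40 pM IL-6 alongside compound; SIE-controlled beta-lactamase reporter measured as 460/530 nm FRET emission ratio; % is scaled to controls: 0 for no effect and ±100 for the full control effect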
# How it was run: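 Screening format detects activators and inhibitors alike: ME-180 SIE-bla cells stimulated at 40 pM IL-6 for 5 hrs with compound, then dual-emission beta-lactamase read at 405 nm excitation.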
# [3] = NFAT Signaling Pathway (AID 444); conditions: Jurkat NFAT-bla M1, carbachol, beta-lactamase ratio, 5 h; at 17.2 µM (top of the series) unless noted;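 also: carbachol stimulus at about its EC50 of 1 µM final; % is scaled to controls: 0 for no effect and ±100 for the full control effect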
# How it was run: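 Read-out: CCF4 FRET ratio (460 nm/530 nm) after 1 h RT dye loading, used for %activity and AC50 from titration series. Cells: Jurkat NFAT-β-lactamase/M1 line, treated with compound plus 1 uM carbachol for 5 h, 37 °C.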
# [4] = molecular target: Mitogen-activated protein kinase 10 (Mus musculus) (UniProt Q61831); experiment: JNK3 AlphaScreen Assay (AID 530);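 also: kinase came from lysate of stimulated human HepG2 cells; signal reports phosphorylation of biotinylated GST-cJun 1-79 at Ser73 with 10 µM ATP; % is scaled to controls: 0 for no effect and ±100 for the full control effect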
# How it was run: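 Compound titrations were preincubated 15 minutes at room temperature with substrate, antibody and pre-activated JNK3-containing HepG2 lysate. Reactions were started with 10 uM ATP and stopped with EDTA-containing bead buffer for AlphaScreen detection.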
# [5] = Cell Viability - BJ (AID 421; calls by dose curve;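 also: potency is read from the fitted curve at half-maximal effect; cells exposed to compound for 40 hours at 37 °C before readout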); conditions: BJ fibroblast viability, qHTS
# How it was run: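 Cytotoxicity in human BJ foreskin fibroblasts is scored as loss of cellular ATP after a 40-hour exposure, measured by luciferase luminescence. Controls are DMSO and 100 uM tamoxifen.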
# [6] = Cell Viability - Jurkat (AID 426;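 active = dose-dependent loss of cell ATP signal giving a full or clear fitted curve, ranked by lower potency value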; also: potency is read from the fitted curve at half-maximal effect); conditions: qHTS
# How it was run: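 Jurkat (Clone E6-1) cells, 5000/well in complete medium, exposed to compounds for 40 hr at 37C; intracellular ATP measured by CellTiter-Glo luminescence after 20 min at room temperature. AC50 from Hill fits.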
# [7] = Cell Viability - Hek293 (AID 427;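 active = compounds whose dose-response curve shows a full or clear partial loss of cell viability, called from curve shape rather than a numeric limit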;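 also: potency is read from the fitted curve at half-maximal effect; cells exposed to compound for 40 hours at 37 °C before reading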); conditions: qHTS
# How it was run: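 qHTS, human embryonic kidney (adenovirus-transformed) cells; 40 hr cpd, 37 °C; CellTiter-Glo ATP luminescence. Norm: DMSO = 0, 100 uM tamoxifen = 100% inhibition. Hill-fit AC50.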
# [8] = Cell Viability - HepG2 (AID 433; calls by dose curve;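 also: potency is read from the fitted curve at half-maximal effect; potency for ATP loss meaning cytotoxicity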); conditions: qHTS
# How it was run: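 HepG2 hepatocellular carcinoma cells (1500/well) were treated with compounds for 40 h at 37 °C in complete medium; intracellular ATP was read by CellTiter-Glo luminescence. Data were normalized to DMSO and 100 uM tamoxifen, and AC50 came from Hill fits.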
# [9] = Cell Viability - MRC5 (AID 434; calls by dose curve;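 also: potency is read from the fitted curve at half-maximal effect; potency reflects cytotoxicity seen as loss of intracellular ATP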); conditions: MRC5 lung fibroblast viability, qHTS
# How it was run: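 qHTS cytotoxicity in human lung fibroblast MRC5 cells; 40 hr treatment, 37 °C; cellular ATP by luciferase luminescence; DMSO = 0%, 100 uM tamoxifen = 100% inhibition; Hill-fit AC50.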
# [10] = Cell Viability - SK-N-SH (AID 435; calls by dose curve;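 also: potency is read from the fitted curve at half-maximal effect; compound exposure lasted 40 h at 37 °C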); conditions: SK-N-SH neuroblastoma cell viability qHTS
# How it was run: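 SK-N-SH human neuroblastoma cells (1500/well) were exposed to compounds in complete medium for 40 h at 37 °C, and intracellular ATP was then measured by CellTiter-Glo luminescence. AC50 was taken from Hill fits, normalized to DMSO and 100 uM tamoxifen.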
# [11] = Cell Viability - N2a (AID 540; active = well fitted curve in the direction sought with a large enough effect; an effect the other way counts as inactive or inconclusive; also: nearly all actives have a fitted effect of over 45% in size; also: potency is read from the fitted curve at half-maximal effect;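 as to activity change, negative = cytotoxicity: plate controls were DMSO alone for no effect and tamoxifen control for full effect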)
# How it was run: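 Mouse neuroblastoma N2a cells, 1500/well, exposed to compounds 40 h at 37 °C in complete medium. Viability measured as cellular ATP by CellTiter-Glo luminescence; AC50 from Hill fits of concentration-response.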
# [12] = Cell Viability - NIH 3T3 (AID 541; active = well fitted curve in the direction sought with a large enough effect; an effect the other way counts as inactive or inconclusive; also: nearly all actives have a fitted effect of over 25% in size; also: potency is read from the fitted curve at half-maximal effect;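 as to activity change, negative = cytotoxicity: plate controls were DMSO alone for no effect and tamoxifen positive control for full effect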); conditions: NIH 3T3 cell viability, qHTS; activity change, negative = cytotoxicity: at 92.2 µM (top of the series)
# How it was run: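 Mouse NIH 3T3 fibroblasts, 1000 cells/well, rested 5 hr at 37 °C, then exposed to compound for 40 hr at 37 °C in complete medium. Viability read as intracellular ATP by CellTiter-Glo luminescence; AC50 from Hill-equation fits of concentration-response data.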
# [13] = Cell Viability - HUV-EC-C (AID 542; active = well fitted curve in the direction sought with a large enough effect; an effect the other way counts as inactive or inconclusive; also: % is scaled to controls: 0 for no effect and ±100 for the full control effect; nearly all actives have a fitted effect of over 35% in size)
# How it was run: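 HUV-EC-C human vascular endothelial cells, 1000/well, exposed to compound for 40 hr at 37 °C in complete medium. Intracellular ATP was read by CellTiter-Glo luminescence. AC50 came from Hill-equation fits of concentration-response data.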
# [14] = Cell Viability - H-4-II-E (AID 543; active = well fitted curve in the direction sought with a large enough effect; an effect the other way counts as inactive or inconclusive; also: nearly all actives have a fitted effect of over 35% in size; also: potency is read from the fitted curve at half-maximal effect)
# How it was run: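 Rat hepatoma H-4-II-E cells, 1500 per well, treated 40 h at 37 °C in complete medium. Cellular ATP read by CellTiter-Glo luminescence; AC50 from Hill fits of concentration-response.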
# [15] = Cell Viability - SH-SY5Y (AID 544; active = well fitted curve in the direction sought with a large enough effect; an effect the other way counts as inactive or inconclusive; also: nearly all actives have a fitted effect of over 55% in size; also: potency is read from the fitted curve at half-maximal effect;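 as to viability change, negative = cytotoxic: 0% = DMSO alone and -100% = 100 µM tamoxifen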); conditions: SH-SY5Y neuroblastoma cell viability; viability change, negative = cytotoxic: at 92.2 µM (top of the series)
# How it was run: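 SH-SY5Y human neuroblastoma cells (1500/well) incubated 5 h, then compound-treated 40 h at 37 °C in complete medium. Viability read as intracellular ATP by CellTiter-Glo luminescence after 20 min; AC50 from Hill-equation fits of qHTS concentration-response.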
# [16] = Cell Viability - Renal Proximal Tubule (AID 545; active = well fitted curve in the direction sought with a large enough effect; an effect the other way counts as inactive or inconclusive;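 also: 0% = DMSO only and -100% = 100 µM tamoxifen; nearly all actives have a fitted effect of over 40% in size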)
# How it was run: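 Primary rat renal proximal tubule cells (1000/well) were treated with compounds for 40 hr at 37 °C in complete medium. Intracellular ATP was measured by CellTiter-Glo luminescence, and AC50 values came from Hill-equation fits of concentration-response data.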
# [17] = molecular target: Glucocorticoid receptor (Homo sapiens) (UniProt P04150); experiment: GR-GFP Redistribution (AID 450;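 active = compounds whose dose series gives a full or clear partial fitted curve of increased nuclear translocation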; also: potency is read from the fitted curve at half-maximal effect); conditions: U2OS GR-GFP nuclear translocation, laser cytometry, 2 h
# [18] = molecular target: Cytochrome P450 1A2 (Homo sapiens) (UniProt P05177); experiment: p450-cyp1a2 (AID 410; calls by dose curve; also: potency is read from the fitted curve at half-maximal effect;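 as to activity change, negative = inhibition: -100% = full effect of reference inhibitor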)
# How it was run: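 20nM CYP1A2 with 100uM Luciferin-ME (at Km) in 100mM KPO4; compound preincubated 10 min, NADPH regeneration added, 60 min at room temperature. Luciferin quantified by luminescence after detection reagent; normalized to 57 uM furafylline.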
# [19] = molecular target: Glucocorticoid receptor (Homo sapiens) (UniProt P04150); experiment: GR-EFC Redistribution (AID 451; calls by dose curve; also: potency is read from the fitted curve at half-maximal effect); conditions: CHO-K1 GR-EFC translocation, beta-gal luminescence, 2 h
# How it was run: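 Translocation of GR-ED fusion to nuclear EA restores b-gal, read by luminescence after 1 h room-temperature detection. Engineered CHO-K1 biosensor cells, 1,000/well, exposed 2 h at 37 C to titrations up to 46 uM final.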
# Sequence of Cytochrome P450 1A2 (Homo sapiens) (P05177 whole entry, looked up): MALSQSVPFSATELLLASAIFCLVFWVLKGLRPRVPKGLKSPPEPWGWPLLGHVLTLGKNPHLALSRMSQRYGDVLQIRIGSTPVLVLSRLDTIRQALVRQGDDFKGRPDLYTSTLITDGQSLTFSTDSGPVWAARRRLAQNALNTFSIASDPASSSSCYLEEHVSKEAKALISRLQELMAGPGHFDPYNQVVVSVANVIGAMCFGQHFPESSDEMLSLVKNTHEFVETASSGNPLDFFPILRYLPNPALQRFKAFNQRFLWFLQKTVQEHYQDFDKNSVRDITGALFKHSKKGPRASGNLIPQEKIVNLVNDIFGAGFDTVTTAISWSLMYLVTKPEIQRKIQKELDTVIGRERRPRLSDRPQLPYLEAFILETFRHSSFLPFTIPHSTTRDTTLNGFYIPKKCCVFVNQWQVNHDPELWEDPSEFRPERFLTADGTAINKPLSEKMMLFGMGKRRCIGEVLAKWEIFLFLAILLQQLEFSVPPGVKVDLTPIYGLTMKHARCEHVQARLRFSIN
# Sequence of Glucocorticoid receptor (Homo sapiens) (P04150 whole entry, looked up, the tested form may be a part): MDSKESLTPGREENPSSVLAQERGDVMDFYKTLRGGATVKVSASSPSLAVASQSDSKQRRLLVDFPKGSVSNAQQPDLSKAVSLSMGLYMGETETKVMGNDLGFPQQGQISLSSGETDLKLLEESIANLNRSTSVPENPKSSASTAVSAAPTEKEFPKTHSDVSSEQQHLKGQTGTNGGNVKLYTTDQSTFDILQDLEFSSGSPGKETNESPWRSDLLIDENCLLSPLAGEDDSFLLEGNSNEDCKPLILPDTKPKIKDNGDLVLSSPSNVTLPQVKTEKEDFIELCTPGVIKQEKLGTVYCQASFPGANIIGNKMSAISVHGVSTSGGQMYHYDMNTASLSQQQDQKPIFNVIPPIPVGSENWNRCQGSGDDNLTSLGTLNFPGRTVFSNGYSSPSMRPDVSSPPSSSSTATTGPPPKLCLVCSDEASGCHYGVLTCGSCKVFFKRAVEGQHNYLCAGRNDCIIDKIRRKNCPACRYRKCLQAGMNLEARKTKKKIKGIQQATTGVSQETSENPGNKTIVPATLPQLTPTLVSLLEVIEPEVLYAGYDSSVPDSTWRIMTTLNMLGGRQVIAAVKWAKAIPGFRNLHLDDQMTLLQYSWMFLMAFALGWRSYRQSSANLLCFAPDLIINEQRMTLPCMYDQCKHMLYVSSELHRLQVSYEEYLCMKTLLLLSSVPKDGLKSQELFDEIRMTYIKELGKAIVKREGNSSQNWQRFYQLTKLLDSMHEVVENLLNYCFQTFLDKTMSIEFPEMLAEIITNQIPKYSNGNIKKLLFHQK
smiles,measurement,setting,value
CC(=O)OCC(=O)[C@H]1CC[C@H]2[C@@H]3CCC4=CC(=O)CC[C@]4(C)[C@H]3CC[C@]12C,outcome,[1],inactive
same,outcome,[2],inactive
c1ccc(CC2=NCCN2)cc1,outcome,[1],inactive
same,"activity change, negative = inhibition",[3],-12.4%
same,outcome,[2],inactive
same,Potency,[4],inactive
CCOc1ccccc1C(N)=O,Potency,[5],> 92 µM
same,Potency,[6],> 92 µM
same,Potency,[7],> 92 µM
same,Potency,[8],> 92 µM
same,Potency,[9],> 92 µM
same,Potency,[10],> 92 µM
same,Potency,[4],inactive
same,Potency,[11],inactive
same,"activity change, negative = cytotoxicity",[12],2.98%
same,outcome,[13],inactive
same,Potency,[14],inactive
same,"viability change, negative = cytotoxic",[15],-2.76%
same,outcome,[16],inactive
COc1cc([C@H]2Oc3cc([C@H]4Oc5cc(O)cc(O)c5C(=O)[C@@H]4O)ccc3O[C@@H]2CO)ccc1O,Potency,[5],> 92 µM
same,Potency,[7],> 92 µM
same,Potency,[8],> 92 µM
same,Potency,[9],> 92 µM
same,Potency,[10],> 92 µM
same,Potency,[11],inactive
same,Potency,[12],31.6 µM (active)
same,outcome,[13],inactive
same,Potency,[14],31.6 µM (active)
same,"viability change, negative = cytotoxic",[15],-84.4% (active)
CN(C)CCOC(=O)C(c1ccccc1)C1(O)CCCC1 (stereo not given),outcome,[1],inactive
same,"activity change, negative = inhibition",[3],-76.1% (active)
same,outcome,[2],inactive
same,Potency,[17],> 20.6 µM
CC[C@H](c1ccc(O)cc1)[C@@H](CC)c1ccc(O)cc1,Potency,[18],12.6 µM (active)
same,outcome,[2],inactive
same,Potency,[17],> 20.6 µM
same,Potency,[19],> 20.6 µM
same,Potency,[4],inactive
NC(=O)c1ccccc1O,Potency,[5],> 92 µM
same,Potency,[6],> 92 µM
same,Potency,[7],> 92 µM
same,Potency,[8],> 92 µM
same,Potency,[9],> 92 µM
same,Potency,[10],> 92 µM
same,Potency,[4],inactive
same,Potency,[11],inactive
same,"activity change, negative = cytotoxicity",[12],6.43%
same,outcome,[13],inactive
same,Potency,[14],inactive
same,"viability change, negative = cytotoxic",[15],4.84%
same,outcome,[16],inactive
COc1ccccc1N1CCN(CCCCNC(=O)c2ccc(-c3ccc(C(C)=O)cc3)cc2)CC1,Potency,[18],25.1 µM (active)
same,Potency,[17],> 46 µM
same,Potency,[19],> 46 µM
CCOC(=O)Nc1ccc2c(c1)N(C(=O)CCN1CCOCC1)c1ccccc1S2,Potency,[18],inactive
same,outcome,[2],inactive
same,Potency,[19],> 20.6 µM
same,Potency,[4],inactive
CCCCc1cc2ccccc2c(OCCN(C)C)n1,Potency,[18],0.0794 µM (active)
same,outcome,[2],inactive
same,Potency,[17],> 20.6 µM
same,Potency,[19],> 20.6 µM
same,Potency,[4],inactive
COc1cc(NS(=O)(=O)c2ccc(N)cc2)ncn1,outcome,[1],inactive
same,"activity change, negative = inhibition",[3],-5.57% and -24.6% and -2.19%
same,outcome,[2],inactive
same,Potency,[17],> 20.6 µM
same,Potency,[19],> 20.6 µM
same,Potency,[4],inactive
NCCNc1cccc2ccccc12,Potency,[5],> 92 µM
same,Potency,[8],> 92 µM
same,Potency,[9],> 92 µM
same,Potency,[10],> 92 µM
same,Potency,[4],inactive
same,Potency,[11],inactive
same,"activity change, negative = cytotoxicity",[12],-24.9%
same,outcome,[13],inactive
same,outcome,[16],inactive
CN1CCC(OC(c2ccccc2)c2ccccc2)CC1,outcome,[1],inactive
same,outcome,[2],inactive
same,Potency,[19],> 20.6 µM
same,Potency,[4],inactive
Oc1c(Cl)cc(Cl)c(Cl)c1Cc1c(O)c(Cl)cc(Cl)c1Cl,Potency,[5],0.536 µM
same,Potency,[8],10.7 µM (active)
same,Potency,[4],inactive
same,Potency,[11],0.794 µM (active)
same,"activity change, negative = cytotoxicity",[12],-102% (active)
same,Potency,[14],31.6 µM (active)
same,Potency,[15],15.8 µM (active)
CN=C(N)NCCC[C@H](N)C(=O)O,outcome,[1],inactive
same,"activity change, negative = inhibition",[3],-7.03% [at 38 µM]
same,Potency,[4],inactive
Cl/C(=C\n1cncn1)c1ccc(Cl)cc1Cl,Potency,[18],0.0631 µM (active)
same,Potency,[17],> 46 µM
same,Potency,[19],> 46 µM
C[N+]12CCC(CC1)C(OC(=O)C(O)(c1ccccc1)c1ccccc1)C2 (stereo not given),outcome,[1],inactive
same,"activity change, negative = inhibition",[3],-83.7% (active)
same,outcome,[2],inactive
same,Potency,[17],> 20.6 µM
COc1ccc(C(=O)c2ccccc2O)c(O)c1,outcome,[1],inactive
same,"activity change, negative = inhibition",[3],-15.7%
same,outcome,[2],inactive
same,Potency,[17],> 20.6 µM
same,Potency,[19],> 20.6 µM
same,Potency,[4],inactive
CCN(CC)CCNC(=O)COc1ccc(OC)cc1,outcome,[1],inactive
same,"activity change, negative = inhibition",[3],-21.8%
same,outcome,[2],inactive
same,Potency,[17],> 20.6 µM
same,Potency,[19],> 20.6 µM
same,Potency,[4],inactive
CC(C)(C)NCC(O)COc1cccc2c1C[C@H](O)[C@H](O)C2 (stereo not given in full),outcome,[1],inactive
same,"activity change, negative = inhibition",[3],1.44%
same,outcome,[2],inactive
same,Potency,[17],> 20.6 µM
